# Bioassay records: PubChem BioAssay, National Center for Advancing Translational Sciences (NCATS)
# FBPA coupling cs – qHTS Assay for Inhibitors of Fructose-1,6-bisphosphate Aldolase from Giardia Lamblia: Coupling assay counterscreen; coupling enzyme system counterscreen, AmpLite Red fluorescence; 0.67% of 290,000 active; activity change, negative = inhibition, % at 58.2 µM, hits read low; in the data active means activity change below about -30%
#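 First, compound is pin-transferred into glyceraldehyde-3-phosphate coupling-enzyme reagent at 57.5 uM final and held 10 min at RT. Next, substrate, coupling system and AmpLite Red are added. After 20 min RT, fluorescence (525/598 nm) is read.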
# USP1-UAF1 inh – Inhibitors of USP1/UAF1: Primary Screen | Potency, µM (top dose mostly 57.1 µM), inactives show at the highest dose activity change, negative = inhibition, hits mostly inhibitors | 0.23% of 390,000 active | recombinant USP1/UAF1, Ub-Rhodamine cleavage fluorescence; further: potency means the concentration at half of the fitted maximal effect; nearly all actives have a fitted effect of over 60% in size
# Target sequence (O94782 whole entry, looked up): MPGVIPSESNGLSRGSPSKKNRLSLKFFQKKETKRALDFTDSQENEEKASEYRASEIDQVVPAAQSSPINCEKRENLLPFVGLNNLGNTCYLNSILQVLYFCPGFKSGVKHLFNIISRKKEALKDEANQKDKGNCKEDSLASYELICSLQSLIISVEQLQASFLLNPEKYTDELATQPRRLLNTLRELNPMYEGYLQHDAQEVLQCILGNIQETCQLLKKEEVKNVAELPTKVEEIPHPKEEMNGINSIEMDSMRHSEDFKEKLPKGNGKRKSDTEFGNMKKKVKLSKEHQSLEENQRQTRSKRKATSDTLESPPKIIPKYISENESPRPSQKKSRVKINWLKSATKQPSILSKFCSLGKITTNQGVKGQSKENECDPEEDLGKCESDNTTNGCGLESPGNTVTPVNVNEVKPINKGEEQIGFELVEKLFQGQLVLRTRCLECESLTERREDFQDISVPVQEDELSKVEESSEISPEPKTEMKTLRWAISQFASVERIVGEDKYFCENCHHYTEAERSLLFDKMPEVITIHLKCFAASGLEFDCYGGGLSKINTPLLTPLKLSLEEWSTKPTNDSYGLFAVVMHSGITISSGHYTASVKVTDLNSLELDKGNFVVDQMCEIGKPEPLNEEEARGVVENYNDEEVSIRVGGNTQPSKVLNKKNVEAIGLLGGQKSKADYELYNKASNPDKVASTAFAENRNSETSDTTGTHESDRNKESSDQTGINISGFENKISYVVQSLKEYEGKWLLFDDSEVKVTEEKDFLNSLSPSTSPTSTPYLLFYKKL
#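 USP1/UAF1 complex at 1 nM was preincubated with compound for 15 min at room temperature, then Ub-Rho substrate (150nM final) was added. Fluorescence (480/540 nm) was read kinetically, 6 reads every 60 seconds.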
# Tau FP inhib – qHTS for Inhibitors of Tau Fibril Formation, Fluorescence Polarization | Potency, µM (titrated, usually from 57.7 µM), for the others: at the highest dose activity, negative = inhibition, most hits filed as inhibitors | K18 P301L tau heparin fibrillization, Alexa594 FP, 6 h | AID 1468, 2008 | 0.39% of 280,000 active; further: potency means the concentration at half of the fitted maximal effect; nearly all actives have a fitted effect of over 55% in size
#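 Recombinant K18 P301L […], labeled with Alexa 594 at 0.24 uM over 15 uM unlabeled; heparin inducer 20 uM final; 37 C, 6 hr; FP endpoint.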
# Tau fluor counter – Counterscreen qHTS for Inhibitors of Tau Fibril Formation, Fluorescence Polarization. tau K18 P301L Alexa594 fluorescence, heparin fibrillization. Potency, µM (highest dose often 57.7 µM), without a hit: at the top dose activity change, negative = decrease. 0.93% of 280,000 active; further: potency means the concentration at half of the fitted maximal effect; nearly all actives have a fitted effect of over 55% in size
#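 Human K18 P301L tau (15 uM unlabeled plus 0.24 uM Alexa 594-labeled, final) in 100 mM sodium acetate pH 7 was mixed with compound and 20 uM heparin and incubated 6 hr at 37 C.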
# Tau ThT inhib – qHTS for Inhibitors of Tau Fibril Formation, Thioflavin T Binding. recombinant tau K18 P301L (four-repeat tau fragment), heparin-induced fibrillization, ThT fluorescence. Potency, µM (doses to about 57.4 µM), without a hit: at the highest dose activity, negative = inhibition, usual class: inhibitors. 2.1% of 270,000 active; further: potency means the concentration at half of the fitted maximal effect; nearly all actives have a fitted effect of over 55% in size
#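 Tau K18 P301L fragment (15 uM unlabeled plus 0.24 uM Alexa 594-labeled) in 100 mM sodium acetate pH 7 with compound, fibrillization induced by 20 uM heparin for 6 hr at 37 C. Thioflavin T (30 uM) added, fluorescence read after 1 hr (ex 450, em 510 nm).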
# * hit, by the source's call; i = inactive; ? = inconclusive; . = not tested or not shown; [ ] = another dose, or the depositor's remark. Hits are enriched below; roughly 2.3% of the tested compounds scored in any of these assays. Unless noted, the call rests on the fitted dose curve; in most records, active means well fitted curve in the direction sought with a large enough effect; inconclusive means small, poorly fitted or top-dose-only effect, or another doubt; inactive means no such curve, though single readings can be large; an effect the other way counts as inactive or inconclusive. On the % scale 0 is the no-effect control and ±100 the full control effect.
SMILES,FBPA coupling cs,USP1-UAF1 inh,Tau FP inhib,Tau fluor counter,Tau ThT inhib
O=C(Nc1ccc(Nc2ccccc2)cc1)c1ccc(Br)o1,-2.6,-11.8%,?,14.1µM*[quencher],8.91µM*
N#CC1=C2SCN(c3ccccc3)CN2C(=O)CC1c1c(Cl)cccc1Cl (stereo not drawn),1.2,-13.1%,25.1µM*,-29.9%,31.6µM*
Cc1ccc(NC(=O)Nc2ccccc2)cc1[N+](=O)[O-],-4.6,-16.9%,?,?,?
Cc1ccc(C(=O)NN2C(=O)/C(=C/c3cccn3C)SC2=S)cc1,2.1,?,0.0%,?,5.01µM*
COc1ccc(-c2nn(C)c3sc(C(=O)Nc4cccc(F)c4)cc23)cc1OC,.,-7.4%,12.6µM*,?,-6.0%
COc1cccc(Nc2sc(C(=O)c3ccc(F)cc3)c(N)c2C(=O)NCc2ccc(Cl)cc2)c1,.,-11.1%,?,?,20µM*
CCN(CC)c1ccc(N=Cc2ccc(N(CC)CC)cc2O)cc1,-13.5,?,?,?,?
O=c1[nH]c(SCc2c(F)cccc2Cl)nc2c1CCCC2,.,-18.8%,-4.7%,-7.7%,-5.7%
S=C(NNc1cccc(Cl)c1)NC1CCCCC1,-15.4,-24.3%,?,-28.0%,25.1µM*
Oc1cccc(/C=N/Nc2cc(N3CCCC3)nc(N3CCCC3)n2)c1,-32.5*,?,-1.5%,15.8µM*[quencher],?
COc1ccc(CNC(=O)CNC(=O)c2ccc(Br)o2)cc1OC,.,-5.2%,.,.,.
CCOC(=O)N1CCN(C(=O)c2c(N)no[n+]2[O-])CC1,4.6,.,?,-11.0%,25.1µM*
CCCc1cc(-c2n[nH]c(C)c2-c2ccc(C(=O)OCC)o2)c(O)cc1O,-33.7*,-5.6%,?,14.1µM*[quencher],-9.4%
COc1cc(O)cc(/C=C/c2ccccc2)c1,-0.4,-15.8%,?,?,-7.9%
Cn1cccc1/C=C1\SC(=S)N(CC(=O)O)C1=O,13.5,-18.6%,-3.5%,0.4%,11.2µM*
CCc1nnc(NS(=O)(=O)c2ccc(Nc3ccc([N+](=O)[O-])c4nonc34)cc2)s1,0.1,?,3.8%,-13.5%,14.1µM*
CNc1nc2c3ccccc3n(C(C)=O)c2s1,-0.4,-9.1%,-6.6%,-28.4%,?
O=C(NCCc1ccc(F)cc1)c1cccc2c1C(=O)c1ccc(N3CCC(Cc4ccccc4)CC3)cc1S2(=O)=O,.,i,.,.,.
Cc1ccc(-c2nc(N)sc2C)cc1,-0.6,-13.8%,14.5%,-10.1%,-16.9%
Cc1ccc(CN2C(=O)C(=O)c3cc(Br)cc(C)c32)cc1,.,?,?,?,28.2µM*
O=C(CSc1ncc2c(n1)-c1cc(Cl)ccc1N(Cc1ccccc1)S2(=O)=O)NCc1ccccc1,.,-6.5%,-17.1%,?,-4.6%
Cc1ccc(Nc2nc(N)c([N+](=O)[O-])c(NCCO)n2)cc1,2.7,-5.5%,1.9%,-16.8%,?
CCCNC(=S)Nc1cccc(C(F)(F)F)c1,0.9,4.7%,4.6%,-10.0%,-7.6%
Cc1ccc(NCC(=O)N/N=C/c2cc3ccccc3nc2Cl)cc1,2.8,-26.2%,1.8%,?,17.8µM*
COc1ccc(NC(=O)c2ccc(CN3C(=O)CCn4nc(C)cc43)cc2)c(OC)c1,.,-5.1%,1.3%,2.5%,2.0%
SMILES,FBPA coupling cs,USP1-UAF1 inh,Tau FP inhib,Tau fluor counter,Tau ThT inhib
O=c1[nH]c2ccc(NCc3ccc(-c4ccc(F)cc4)o3)cc2[nH]1,.,5.0%,6.8%,-28.3%,?
N#Cc1ccc(NC(=O)c2nc(-c3ccccc3)n(-c3ccccc3)n2)cc1,-38.5*,-19.4%,-0.1%,-17.4%,0.4%
O=C1/C(=C/c2ccco2)Cc2ccccc21,-0.3,-8.9%,-0.2%,-22.2%,?
CCCCn1c(SCC(=O)Nc2cccc(OC)c2)nc2ccc(N3CCOCC3)cc2c1=O,-32.5*,-27.4%,9.2%,?,?
O=C(NCc1cccc(F)c1)c1cccc2c1C(=O)c1ccc(N3CCC(Cc4ccccc4)CC3)cc1S2(=O)=O,.,7.94µM*,.,.,.
CCCN1CCc2c(sc(NC(=S)NC(=O)c3ccccc3)c2C#N)C1,0.6,-29.0%,2.3%,?,15.8µM*
CC(C)=CCc1c2c(c3occ(-c4ccc(O)c(O)c4)c(=O)c3c1O)C=CC(C)(C)O2,-10.7,-20.9%,25.1µM*,3.55µM*[quencher],?
[C-]#[N+]/C(C#N)=C\c1cc(C(C)(C)C)c(O)c(C(C)(C)C)c1,4.9,.,?,?,25.1µM*
COc1ccccc1NC(=O)N1CCC(CN2CCc3ccccc3C2)CC1,.,4.6%,-12.0%,-0.5%,5.2%
COc1ccc(C(C)(C)C)cc1NC(=O)Nc1ccc2c(c1)OCO2,0.3,-23.4%,?,14.1µM*[quencher],?
O=Cc1[nH]c2ccccc2c1N(C(=O)CCl)c1ccccc1,1.9,?,?,-26.8%,31.6µM*
CCN(CC)CCSc1c(C(C)C)cnc2c1c(=O)n(C)c(=O)n2C,.,5.0%,1.7%,9.2%,7.6%
CCCn1c(N)c(N2CCCCC2)c(=O)n(CC(=O)Nc2ccc(C(C)=O)cc2)c1=O,.,-0.9%,.,.,.
COC(=O)c1cc2sc(C)cc2n1Cc1ccc(F)cc1Cl,.,-15.1%,-4.3%,-9.8%,1.1%
COc1ccc(/C=C/C(=O)c2ccc(O)cc2O)cc1OC,0.1,.,-13.8%,-17.8%,7.08µM*
CC1(C)N=C(SCc2ccc(Cl)cc2)c2ccccc2N1,.,-7.7%,-11.4%,10µM*[quencher],?
CC(=O)Oc1cc(OC(C)=O)c2c(c1)OC(c1ccc(OC(C)=O)c(OC(C)=O)c1)C(OC(C)=O)C2 (stereo not drawn),0.3,.,-8.2%,-11.2%,-18.0%
COc1ccc(C(=O)Nc2ccc3nc4c(c(Nc5ccccc5OC)c3c2)CCCC4)c(OC)c1,.,-13.0%,-7.3%,?,17.8µM*
O=C(NC1CCCCCCC1)c1ccccc1-c1ccccc1,-35.8*,-6.2%,-5.4%,-9.0%,-10.8%
Cc1nc([N+](=O)[O-])cn1CCC#N,2.6,-5.3%,5.9%,-3.5%,0.5%
C=CS(=O)(=O)c1sc(Cl)c(N2CCOCC2)c1[N+](=O)[O-],6.7,-17.5%,-1.9%,?,3.55µM*
COc1ccc(C(=O)ON=C2C=C(C)C(=O)C(C)=C2)cc1,-20.8,-15.0%,0.0%,-1.3%,1.8%
CCc1nc(-c2ccccc2)c2ccccn12,-43.2*,3.1%,5.8%,-23.0%,?
Cn1nc(-c2ccccc2F)c2cc(C(=O)Nc3ccc4c(c3)OCCO4)sc21,-3.7,-22.0%,?,7.94µM*[quencher],?
C=CCn1c(NC(=O)c2ccc(Br)o2)c(S(=O)(=O)c2ccccc2)c2nc3ccccc3nc21,-24.1,?,?,-27.1%,20µM*
CCCN1C(=O)S/C(=C\c2ccc(N3CCOCC3)o2)C1=O,-49.6*,25.1µM*,-18.1%,-26.6%,17.8µM*
